PubChem BioAssay (NCATS)
The source made the active and inactive calls. A call without a number means that no potency is given here. Calls follow the shape of the dose curve; as a rule, active = well fitted curve in the direction sought with a large enough effect; inconclusive = small, poorly fitted or top-dose-only effect, or another doubt; inactive = no such curve, though single readings can be large or run the other way.

Experiment: Validation qHTS assay for inhibitors of Activation Induced Cytidine Deaminase (AID): UDG Counterscreen signal (AID 1347427)
Conditions: biochemical UDG counterscreen, fluorescence signal; series mostly up to 115 µM
Source text: Assay Provider (PI) Patricia Gearhart Ph.D.
National Institute on Aging
National Institute of Health (NIH), Bethesda, MD
Assay Provider (PI) Rahul Kohli Ph.D.
Perelman School of Medicine
University of Pennsylvania, Philadelphia, PA
Activation-Induced Deaminase (AID) is a cytosine deaminase which converts cytosine into uracil within stretches of ssDNA. The presence of uracil in DNA initiates a cascade of mutagenic DNA repair to introduce point mutations and DNA double strand breaks. Specific targeting of AID to the immunoglobulin heavy chain loci (Igh) promotes mutagenesis in the antibody variable region for somatic hypermutation (SHM) or switch regions leading to class switch recombination (CSR). However, AID also plays a role in accumulating unnecessary mutations across the genome. Mis-targeting of AID results in the initiation of tumor development and leads to greater drug resistance among cancer cells when continually expressed. To identify an AID inhibitor, a small molecule library will be screened in collaboration with NCATS core facility at NIH. To confirm biological function, inhibitors will be examined in an in vitro murine B-cell activation assay and subsequent secondary validation screens. Top molecules will be further screened to identify inhibitory efficacy against a wild type primary splenocytes assay. Using these approaches, we hope to identify a small molecule with great efficacy and low toxicity for use as a molecular probe to further characterize AID's intricacies, or even as a therapeutic.
A FRET based analysis of cytosine deamination, was developed to identify potential inhibitors of AID catalytic activity. This screen has two signal output, Read 1 evaluates the AID inhibition response. The second readout (Read 2) evaluates UDG response and is uses as a counterscreen to exclude false positive inhibitors. Inhibition in AID and inactivity in the UDG signal is the desired outcome for this assay.
SEQUENCE No. (e.g., 1, 2, 3, etc.); […] (e.g., Cells, Incubation, Reagent, etc.); VALUE; DESCRIPTION
1a; Reagent; 3 uL; [4/3x] 1 uM AID/2.67 U/mL UDG
1b; Reagent; 3 uL; 2 U/mL UDG
1c; Reagent; 3 uL; 1 uM AID
2a; Compound; 46 nL; Follow-up plates (0.64 uM - 10 mM)
2b; Control; 46 nL; ATA ([…] - 10 mM)
3; Time; 10 min; incubation at room temperature
5; Time; 4 hr; incubation at room temperature
6; Reagent; 4 uL; [2x] 250 mM NaOH
7; Time; 15 sec; centrifuge at 1000 rpm
8; Time; 30 min; incubation at room temperature
9a; Detection; fluorescence (Read 1: AID); EnVision (PerkinElmer) plate reader, 540 excitation and 590 emission filters
9b; Detection; fluorescence (Read 2: UDG); EnVision (PerkinElmer) plate reader, 560 excitation and 665 emission filters
NOTES (numbers refer to sequence above)
1a; Reagents were dispensed in a medium-binding black solid-bottom Greiner plates (789176F) using a BioRptr liquid dispenser. Dispense 3 uL of [4/3x] 1 uM AID (provided by Kohli lab) and [4/3x] 2 U/mL UDG (NEB M0280L) into columns 1, 2, 5 to 48.
1b; Dispense 3 uL of [4/3x] 2 U/mL UDG into column 3.
1c; Dispense 3 uL of [4/3x] 1 uM AID into column 4.
2b; 10 mM Aurintricarboxylic Acid (Sigma A1895) (ATA, 8-point, n = 2, 1:2.5 dilution in column 2) double pin-transferred (Dip Factor = 2) using the Kalypsys (Wako USA) pintool equipped with a 1536 pinhead for a [final] range of 186 nM - 114 uM.
3; Room temperature incubation.
4; Dispense 1 uL of substrate mixture from the Kohli lab [4x] […] DJC20 and [4x] 250 nM DJC23 into columns 1 to 48 .
5; Room temperature incubation.
6; Dispense 4 uL of substrate mixture [2x] 250 mM NaOH into columns 1 to 48.
7; Centrifugation step to remove bubbles.
8; Room temperature incubation
9a; Fluorescence signal (column label AID) was read using the EnVision plate reader. Excitation filter = 540(8) nm, barcode = 311; Emission filter = 590(20) nm, barcode = 217; Mirror = D555, barcode = 405.
9b; Fluorescence signal (column label UDG) was read using the EnVision plate reader. […]

Row | SMILES | Potency
1 | CN(C)c1ccc(/C=C2\C(=O)Nc3ccccc32)cc1 | inactive
2 | CN1CCc2cccc3c2C1Cc1ccc(O)c(O)c1-3 (stereo not given) | inactive
3 | Fc1ccc(C(OCCCc2cnc[nH]2)c2ccc(F)cc2)cc1 | inactive
4 | COc1ccc(/C=C/C(=O)Nc2ccccc2C(=O)O)cc1OC | inactive
5 | O=C(O)CC1CC(c2ccccc2)=NO1 (stereo not given) | inactive
6 | NC[C@H]1O[C@@H](n2cnc3c(N)ncnc32)[C@H](O)[C@@H]1O | inactive
7 | CCNC(=O)[C@H]1O[C@@H](n2cnc3c(N)nc(NCCc4ccc(CCC(=O)O)cc4)nc32)[C@H](O)[C@@H]1O | inactive
8 | CC(C)ON([C@@H](C(=O)NO)C(C)C)S(=O)(=O)c1ccc(-c2ccccc2)cc1 | inactive
9 | CN1C2CCC1CC(OC(=O)C(O)c1ccccc1)C2 (stereo not given) | inactive
10 | COc1cccc(OC)c1OCCNCC1COc2ccccc2O1 (stereo not given) | inactive
11 | NC(=S)NCCC[C@H](N)C(=O)O | inactive
12 | COc1cc(C(O)CO)ccc1OS(=O)(=O)O (stereo not given) | inactive
13 | NC(=O)C(=O)O | inactive
14 | O=C1NC(=O)/C(=C/c2ccc3nccnc3c2)S1 | inactive
15 | COC(=O)c1c(C)[nH]c(C)c1C(=O)c1ccccc1Cc1ccccc1 | inactive
16 | O=c1[nH]c2cc(Cl)c(Cl)cc2[nH]c1=O | inactive
17 | O=C(CCCCCN1CCN(c2ccccc2-c2ccccc2)CC1)NC1CCCc2ccccc21 (stereo not given) | inactive
18 | O=C(/C=C/c1ccc(O)cc1)c1ccc(O)cc1O | inactive
19 | CCN1/C(=C/C(C)=O)Sc2ccc(OC)cc21 | inactive
20 | CO/N=C(\C(=O)N[C@@H]1C(=O)N2C(C(=O)O)=C(COC(C)=O)CS[C@H]12)c1csc(N)n1 | inactive

Row | SMILES | Potency
21 | CN1[C@@H](CC(=O)c2ccccc2)CCC[C@H]1C[C@H](O)c1ccccc1 | inactive
22 | CO/S(=N\S(=O)(=O)c1ccc(Cl)cc1)c1ccc([N+](=O)[O-])cc1 (stereo not given) | inactive
23 | O=C(/C=C/c1ccc(O)c(O)c1)OCCc1ccccc1 | inactive
24 | C#CCN1C(C)=C(C(=O)OC)C(c2cccc([N+](=O)[O-])c2)C(C(=O)OCC)=C1C (stereo not given) | inactive
25 | CC1CN(S(=O)(=O)c2cccc3cnccc23)CCN1 (stereo not given) | inactive
26 | Cc1ccc(O)c(N=Nc2ccccc2)n1 | inactive
27 | Cc1cc(NC2CCCCC2)nc(-n2nc(C)cc2C)n1 | inactive
28 | N.N.O=C(O)C1(C(=O)O)CCC1.[Pt] | inactive
29 | COc1cccc(C(=O)NCCN2CCN(c3ccc(Cl)cc3)CC2)c1 | inactive
30 | CCCCCCCCc1ccc(-c2ccc(C(=O)O)cc2)cc1 | inactive
31 | O=c1[nH]c2cc([N+](=O)[O-])c([N+](=O)[O-])cc2[nH]c1=O | inactive
32 | Oc1cc(O)cc(/C=C/c2ccc(O)c(O)c2)c1 | inactive
33 | O=C(Nc1cccc(C(=O)Nc2ccc(S(=O)(=O)O)c3cc(S(=O)(=O)O)cc(S(=O)(=O)O)c23)c1)Nc1cccc(C(=O)Nc2ccc(S(=O)(=O)O)c3cc(S(=O)(=O)O)cc(S(=O)(=O)O)c23)c1 | inactive
34 | CN1CCc2cc(NC(=O)Nc3cccnc3)ccc21 | inactive
35 | O=[N+]([O-])c1ccc2c(c1)S(=O)(=O)C=C2 | inactive
36 | O=C(O)CC[C@@H](C(=O)O)N1C(=O)c2ccccc2C1=O | inactive
37 | C=CC(N)CCC(=O)O (stereo not given) | inactive
38 | O=C(O)[C@@H]1C[C@H](C(=O)O)N1 | inactive
39 | NCCSSCCN | inactive
40 | Cc1cc(NC(=O)Nc2ccc3c(ccn3C)c2)sn1 | inactive
